Rab9 promoter act: activators of Rab9 promoter; Potency, µM (doses to about 9.22 µM), inactives show top-dose activation, negative = inhibition, actives largely listed as activators; AID 485297; Huh7 Rab9 promoter-luciferase reporter, luminescence, 24 h; 320,000 tested, 2.8% active; further: % of control where 0% means no effect; nearly all actives have a fitted effect of over 60% in size
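Luminescence read-out: Huh7 cells stably expressing Rab9-luciferase, treated 24 h with compound at 37 °C, then lysed with luciferase reagent for 10 min at ambient before reading.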
FLuc counter: counter-screen for miR-21 project: firefly luciferase inhibitors or activators; P08659; purified FLuc, Km substrates, luminescence inhibition; Potency, µM (highest dose often 57.5 µM), for the others: at the top dose activity change, negative = inhibition, actives largely listed as inhibitors; 360,000 tested, 6.9% active;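 further: plate controls were vehicle for no effect and reference inhibitor for full effect; nearly all actives have a fitted effect of over 55% in size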
Target sequence (P08659 whole entry, looked up): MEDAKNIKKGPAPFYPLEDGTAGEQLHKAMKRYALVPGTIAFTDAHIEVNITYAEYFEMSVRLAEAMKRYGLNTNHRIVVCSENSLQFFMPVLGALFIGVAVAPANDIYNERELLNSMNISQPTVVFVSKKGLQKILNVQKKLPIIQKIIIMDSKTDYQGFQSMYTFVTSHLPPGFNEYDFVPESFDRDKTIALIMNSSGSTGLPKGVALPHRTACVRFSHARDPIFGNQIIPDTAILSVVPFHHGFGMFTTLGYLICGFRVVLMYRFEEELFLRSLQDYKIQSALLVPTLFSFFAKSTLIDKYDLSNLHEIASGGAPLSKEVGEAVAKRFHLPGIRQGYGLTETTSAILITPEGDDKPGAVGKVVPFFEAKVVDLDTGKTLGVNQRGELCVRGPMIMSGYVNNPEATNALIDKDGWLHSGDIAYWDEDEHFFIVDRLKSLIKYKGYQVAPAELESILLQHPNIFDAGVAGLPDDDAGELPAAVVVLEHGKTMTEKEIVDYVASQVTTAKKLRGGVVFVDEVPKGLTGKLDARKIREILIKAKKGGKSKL
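Biochemical qHTS of compounds, final roughly 60 µM downward over six points, against 10 nM purified firefly luciferase using Km concentrations of substrates (10 uM D-luciferin, 10 uM ATP) in Tris acetate pH 7.5 buffer; luminescence output.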
ELG1 genotoxic: induces genotoxicity in HEK293T cells with luciferase-tagged ELG1; 330,000 tested, 1.3% active; HEK293T ELG1-luciferase reporter, luminescence, 16 h; Potency, µM (top dose mostly 46 µM), without a hit: at the highest dose activity change, positive = activation, hits mostly activators; AID 504466; further: % of control where 0% means no effect; nearly all actives have a fitted effect of over 60% in size
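Luminescence read-out: rising ELG1-luciferase signal, reflecting elevated ELG1 protein under genetic stress, flags genotoxic compounds. Cells were treated for 16 hr at 37 °C before ONE-Glo detection.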
KinaseGlo FLuc: blocks Kinase-Glo luciferase, a counter-screen artifact; Kinase-Glo luciferase, ATP luminescence, 8 min; Potency, µM (top dose mostly 38.3 µM), for inactives: at the highest dose activity change, negative = inhibition, most hits filed as inhibitors; AID 1379; 200,000 tested, 0.28% active; further: on the % scale 0 is the no-effect control and ±100 the full control effect; nearly all actives have a fitted effect of over 60% in size
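Recombinant Kinase-Glo luciferase, 10 uM ATP (linear range), luciferin; imidazole pH 7.2 / KCl / MgCl2 / Tween / BSA buffer; 8 min RT; luminescence.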
SMN2 splice enh: enhancers of SMN2 splice variant expression; Potency, µM (top dose mostly 46.1 µM), for inactives: at the highest dose activity change, positive = activation, most hits filed as activators; AID 1458; 210,000 tested, 2.8% active; HEK293 SMN2-luciferase splicing reporter, luminescence, 30-36 h; further: % of control where 0% means no effect; nearly all actives have a fitted effect of over 55% in size
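HEK293 cells carry an SMN2 […]–luciferase reporter in which exon 7 inclusion puts luciferase in frame. Cells were plated 10-12 h before compound addition, then incubated 30-36 h at 37C. ONE-Glo luminescence was read; sodium butyrate at 4.5 mM final served as control.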
NPC1 promoter act: activators of NPC1 promoter. Huh7 NPC1 promoter luciferase reporter, 24 h. 320,000 tested, 2.4% active. AID 485313. Potency, µM (top dose mostly 9.22 µM), for inactives: at the top dose activation, most hits filed as activators; further: % of control where 0% means no effect; nearly all actives have a fitted effect of over 60% in size
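Luciferase expression driven by the NPC1 promoter was measured in stably transfected Huh7 cells after a 24 h compound incubation, using a luciferase reagent and a luminescence read.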
Active calls of the source: *. In the library only some 7.3% were active in any assay of this set; here they are far more common. The call rests on the fitted dose curve; in most records, active means well fitted curve in the direction sought with a large enough effect; inconclusive means small, poorly fitted or top-dose-only effect, or another doubt; inactive means no such curve, though single readings can be large; an effect the other way counts as inactive or inconclusive. Potency means the concentration at half of the fitted maximal effect.

How did CC(C)(C)c1ccc(C(=O)c2c[nH]c(C(=O)NCCCn3ccnc3)c2)cc1 do in these assays?
Rab9 promoter act: 5.3%; FLuc counter: 19µM*; ELG1 genotoxic: 1.3%; KinaseGlo FLuc: 1.4%; SMN2 splice enh: -50.1%; NPC1 promoter act: 24.3%

What do the screens show for `CCN(Cc1ccccc1)c1ccc(/C=N/N2CCOCC2)cc1`?
Rab9 promoter act: 11.6%; FLuc counter: inconclusive; ELG1 genotoxic: 13.2%; KinaseGlo FLuc: -3.1%; SMN2 splice enh: -14.1%; NPC1 promoter act: 16.5%

What do the screens show for `O=C(C1CC(=O)N(c2ccc(F)cc2)C1)N1CCCCC1` (stereo not drawn)?
Rab9 promoter act: -1.2%; FLuc counter: 1.4%; ELG1 genotoxic: 2.0%; NPC1 promoter act: -1.8%

How did O=C1O/C(=C\c2ccccc2)c2ccccc21 do in these assays?
Rab9 promoter act: -3.4%; FLuc counter: 12µM*; ELG1 genotoxic: 0.7%; KinaseGlo FLuc: 1.0%; SMN2 splice enh: -5.1%; NPC1 promoter act: -3.5%

What do the screens show for `CC(=O)c1ccc2c3c(cccc13)C(=O)N(CCc1ccccc1)C2=O`?
Rab9 promoter act: 3.98µM*; FLuc counter: 10.7µM*; ELG1 genotoxic: -4.0%; KinaseGlo FLuc: -2.3%; NPC1 promoter act: 3.98µM*

Results for Nc1ncnc(Nc2ccc(F)cc2)n1 ?
Rab9 promoter act: 0.9%; FLuc counter: -5.8%; ELG1 genotoxic: -0.7%; KinaseGlo FLuc: 0.1%; SMN2 splice enh: 19.1%; NPC1 promoter act: -5.4%

Results for COc1ccc(/C=N/NC(=O)c2[nH]ncc2Br)c(OC)c1 ?
Rab9 promoter act: -7.7%; FLuc counter: 2.39µM*; ELG1 genotoxic: 25.9µM*; KinaseGlo FLuc: -16.7%; SMN2 splice enh: 25.1%; NPC1 promoter act: 0.7%

Results for Cc1csc(NC(=O)CCSCCc2ccccn2)n1 ?
Rab9 promoter act: 3.1%; FLuc counter: 0.8%; ELG1 genotoxic: -2.4%; KinaseGlo FLuc: -1.3%; SMN2 splice enh: 0.4%; NPC1 promoter act: -1.5%

What do the screens show for `Nc1c(C(=O)NCCc2ccccc2)nnn1Cc1ccc(Cl)cc1`?
Rab9 promoter act: -0.8%; FLuc counter: 0.3%; ELG1 genotoxic: 2.8%; KinaseGlo FLuc: 0.4%; SMN2 splice enh: -1.2%; NPC1 promoter act: -3.0%

Results for CCCc1cc2c(cc1NC(=O)c1ccccc1C)OCO2 ?
Rab9 promoter act: 1.3%; FLuc counter: 2.4%; ELG1 genotoxic: 0.4%; KinaseGlo FLuc: -8.3%; SMN2 splice enh: 11.7%; NPC1 promoter act: 3.0%

What do the screens show for `Cc1ccc(-c2cn3cccnc3n2)cc1`?
Rab9 promoter act: inconclusive; FLuc counter: 15.1µM*; ELG1 genotoxic: -15.7%; KinaseGlo FLuc: inconclusive; NPC1 promoter act: 2.82µM*

What do the screens show for `O=C(NCc1ccccc1)c1ccc(NC(=O)N2CCSc3ncccc32)cc1`?
FLuc counter: -4.9%

How did Cc1cccc(C)c1NC(=O)/C(C#N)=C/c1cccs1 do in these assays?
Rab9 promoter act: 14.8%; FLuc counter: 0.3%; ELG1 genotoxic: 1.6%; KinaseGlo FLuc: -0.5%; SMN2 splice enh: -5.6%; NPC1 promoter act: -7.6%

What do the screens show for `CC(C)(C)C(=O)NC(=S)NNC(=O)c1ccc(Cl)cc1Cl`?
Rab9 promoter act: -1.5%; FLuc counter: -12.9%; ELG1 genotoxic: 11.7%; KinaseGlo FLuc: -1.5%; SMN2 splice enh: -16.6%; NPC1 promoter act: 6.7%

Results for Cc1cccc(Nc2nc(-c3ccncc3)cs2)c1 ?
Rab9 promoter act: inconclusive; FLuc counter: 16.9µM*; ELG1 genotoxic: 2.9%; KinaseGlo FLuc: 1.4%; SMN2 splice enh: -3.7%; NPC1 promoter act: 0.7%

Results for O=C(CCc1nnc(-c2ccsc2)o1)N1CCc2c(Cl)cccc2C1 ?
Rab9 promoter act: inconclusive; FLuc counter: 16.9µM*; ELG1 genotoxic: inconclusive; KinaseGlo FLuc: -1.8%; NPC1 promoter act: 18.6%

Results for N#C/C(=N\Nc1cccc(F)c1)C(=O)C1CC1 ?
Rab9 promoter act: -0.7%; FLuc counter: -8.2%; ELG1 genotoxic: -5.8%; NPC1 promoter act: 1.5%

Results for O=C1CCCC/C1=C\Nc1ccccc1C(=O)O ?
Rab9 promoter act: 2.1%; FLuc counter: -14.5%; ELG1 genotoxic: 3.3%; KinaseGlo FLuc: 0.0%; SMN2 splice enh: -5.8%; NPC1 promoter act: -2.8%

How did Cc1sc(NC(=O)/C=C/c2ccc3c(c2)OCO3)nc1-c1ccccc1 do in these assays?
Rab9 promoter act: -24.0%; FLuc counter: 9.53µM*; ELG1 genotoxic: 0.1%; KinaseGlo FLuc: -0.6%; SMN2 splice enh: -55.9%; NPC1 promoter act: -20.9%

What do the screens show for `O=C(Nc1nc2c(s1)C(=O)CCC2)c1ccccc1`?
Rab9 promoter act: 0.708µM*; FLuc counter: 2.69µM*; ELG1 genotoxic: inconclusive; KinaseGlo FLuc: inconclusive; SMN2 splice enh: 1.58µM*; NPC1 promoter act: 1.12µM*

How did COc1ccc2c(c1)OC/C(=C/c1cccs1)C2=O do in these assays?
Rab9 promoter act: inconclusive; FLuc counter: 0.426µM*; ELG1 genotoxic: 11.6µM*; NPC1 promoter act: inconclusive

How did O=C(Nc1ccc(Cl)cc1)Nc1ccccc1C(=O)O do in these assays?
Rab9 promoter act: 0.447µM*; FLuc counter: 0.477µM*; ELG1 genotoxic: inconclusive; KinaseGlo FLuc: 12.6µM*; SMN2 splice enh: 12.6µM*; NPC1 promoter act: 0.355µM*

Results for Cc1cccc(N2CCN(C(=O)Cn3ncc4c3-c3ccccc3OC4)CC2)c1C ?
FLuc counter: -11.1%; SMN2 splice enh: -15.2%

Results for CCOCCc1nnc(NC(=O)c2cc(OC)c(OC)c(OC)c2)s1 ?
Rab9 promoter act: 1.8%; FLuc counter: 0.5%; ELG1 genotoxic: 2.9%; KinaseGlo FLuc: 0.5%; SMN2 splice enh: 15.8µM*; NPC1 promoter act: -1.3%

What do the screens show for `O=C(O)c1cccc(CSc2nnc(Cc3ccccc3)o2)c1`?
Rab9 promoter act: inconclusive; FLuc counter: 19µM*; ELG1 genotoxic: inconclusive; KinaseGlo FLuc: 1.7%; SMN2 splice enh: 15.8µM*; NPC1 promoter act: 27.9%

What do the screens show for `O=C(COC(=O)c1cccnc1Cl)Nc1ccc2c(c1)OCCO2`?
Rab9 promoter act: -2.5%; FLuc counter: 8.49µM*; ELG1 genotoxic: 6.6%; KinaseGlo FLuc: -3.1%; SMN2 splice enh: 5.2%; NPC1 promoter act: -1.8%

How did CCOC(=O)c1ccc(N)cc1 do in these assays?
Rab9 promoter act: 0.9%; FLuc counter: 2.8%; ELG1 genotoxic: inconclusive; KinaseGlo FLuc: -4.0%; SMN2 splice enh: 13.1%; NPC1 promoter act: 1.1%

Results for COc1ccc(-c2ccc(OC)cc2)cc1 ?
Rab9 promoter act: 6.6%; FLuc counter: inconclusive; ELG1 genotoxic: 11.7%; NPC1 promoter act: 9.9%

What do the screens show for `CCOC(=O)N1CCC(=NNC(=O)c2cc3ccccc3cc2O)CC1`?
Rab9 promoter act: -1.6%; FLuc counter: inconclusive; ELG1 genotoxic: -1.6%; KinaseGlo FLuc: -2.5%; SMN2 splice enh: 6.4%; NPC1 promoter act: -0.9%
